From PubChem BioAssay (Tox21)
Inconclusive results are not listed. Activity calls are given as the source filed them. Unless noted, calls follow the shape of the dose curve; as a rule, active = well fitted curve in the direction sought with a large enough effect in the repeat runs; inconclusive = weak or mixed curves; inactive = no such curve, though single readings can be large; an effect the other way counts as inactive or inconclusive.

Experiments:
[1] = qHTS assay to identify small molecule that activate the aryl hydrocarbon receptor (AhR) signaling pathway - cell viability counter screen (AID 743086);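 also: HepG2 liver cells carrying the AhR DRE luciferase reporter; series mostly up to about 70 µM; nearly all actives have a fitted effect of over 45% in size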
In short: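 Cytotoxicity counter screen: CellTiter-Fluor signal (30 min, 37 C) in 4000 HepG2 cells/well carrying the DRE-luciferase reporter, following 24 h compound exposure at 37 C.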

[2] = molecular target: Peroxisome proliferator-activated receptor gamma (Homo sapiens) (UniProt P37231); assay: qHTS assay to identify small molecule agonists of the peroxisome proliferator-activated receptor gamma (PPARg) signaling pathway (AID 743094; active = well fitted activation curve with a large enough effect in the signal ratio in the repeat runs, not every such curve was filed as active; the % refers to the signal ratio)
In short: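 Beta-lactamase FRET fluorescence was the read-out after a 1 h room-temperature substrate step, following 17 h compound treatment at 37C of HEK293H cells expressing a UAS-driven bla reporter responsive to PPARg.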

[3] = qHTS assay to identify small molecule antagonists of the peroxisome proliferator-activated receptor gamma (PPARg) signaling pathway - cell viability counter screen (AID 743194); also: nearly all actives have a fitted effect of over 55% in size
In short: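 Viability was measured as CellTiter-Glo luminescence in GeneBLAzer PPARg UAS-bla HEK293H cells. These cells had been exposed 17 h at 37 C to compounds together with rosiglitazone at 50 nM final, with the beta-lactamase readout taken in the same wells.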

[4] = qHTS assay for small molecule agonists of the antioxidant response element (ARE) signaling pathway - cell viability counter screen (AID 743203; calls by dose curve; also: nearly all actives have a fitted effect of over 55% in size)
In short: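 HepG2 cells carrying ARE-driven beta-lactamase; 2,000 cells/well; 5 hrs plating; compound pinned from DMSO; 16 hrs 37C/5% CO2; CellTiter-Glo added; 30 min RT; luminescence.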

[5] = qHTS assay for small molecule activators of the heat shock response signaling pathway (AID 743210; active = well fitted activation curve with a large enough effect in the signal ratio in the repeat runs, with a control signal flat, not every such curve was filed as active; the % refers to the signal ratio;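 also: HeLa cells with beta-lactamase reporter driven by heat shock elements; series mostly up to about 63 µM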)
In short: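 In HSE-bla HeLa cells, 5 h compound incubation (37 C) precedes addition of LiveBLAzer B/G substrate; after 2.5 h at room temperature, fluorescence intensity indicates reporter induction.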

[6] = qHTS assay to identify small molecule agonists of the peroxisome proliferator-activated receptor delta (PPARd) signaling pathway - cell viability counter screen (AID 743211); also: nearly all actives have a fitted effect of over 55% in size
In short: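 HEK293H PPARd-bla, 3000 cells/well; 5 h preincubation 37C/5% CO2; cpd in DMSO, 17 h 37C; B/G FRET substrate 2 h RT; CellTiter-Glo 30 min RT, luminescence.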

[7] = molecular target: Peroxisome proliferator-activated receptor delta (Homo sapiens) (UniProt Q03181); assay: qHTS assay to identify small molecule agonists of the peroxisome proliferator-activated receptor delta (PPARd) signaling pathway (AID 743212; calls by dose curve)
In short: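 HEK293H UAS-bla reporter cells, human PPARd system; compounds delivered in DMSO after 5 h plating, then at 37 C. Beta-lactamase FRET read, 2 h RT substrate step.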

[8] = qHTS assay to identify small molecule antagonists of the peroxisome proliferator-activated receptor delta (PPARd) signaling pathway - cell viability counter screen (AID 743213); also: nearly all actives have a fitted effect of over 50% in size
In short: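 Agonist-stimulated (L165041, 300 nM final) HEK293H PPARd UAS-bla cells are exposed to compounds for 17 h at 37 C, and ATP-based luminescence (CellTiter-Glo) from the same wells reports cytotoxicity.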

[9] = molecular target: Peroxisome proliferator-activated receptor delta (Homo sapiens) (UniProt Q03181); assay: qHTS assay to identify small molecule antagonists of the peroxisome proliferator-activated receptor delta (PPARd) signaling pathway (AID 743215; active = well fitted inhibition curve with a large enough effect in the signal ratio in the repeat runs, not every such curve was filed as active; the % refers to the signal ratio; also: series mostly up to about 62 µM)
In short: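 Read-out is beta-lactamase FRET fluorescence, measured 2 h after substrate addition at room temperature. Beforehand, UAS-bla HEK293H cells carrying the PPARd reporter were exposed to compounds with L165041 at 300 nM final for 17 h at 37 C.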

[10] = qHTS assay to identify small molecule agonists of the farnesoid-X-receptor (FXR) signaling pathway - cell viability counter screen (AID 743218); also: nearly all actives have a fitted effect of over 45% in size
In short: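 HEK 293T FXR-bla cells; 5 h pre-incubation, 16 h compound exposure at 37 C; LiveBLAzer substrate 2 h RT, then CellTiter-Glo 30 min RT, luminescence.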

[11] = qHTS assay to identify small molecule antagonists of the farnesoid-X-receptor (FXR) signaling pathway - cell viability counter screen (AID 743221; active = well fitted cell-killing curve with a large enough effect in the repeat runs, not every such curve was filed as active; also: nearly all actives have a fitted effect of over 50% in size)
In short: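 Luminescence from CellTiter-Glo measures cytotoxicity in GeneBLAzer FXR-UAS-bla HEK 293T cells. Cells were exposed to compounds with 50 uM chenodeoxycholic acid (final) for 16 h at 37 C, in wells also used for the reporter readout.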

[12] = molecular target: Vitamin D3 receptor (Homo sapiens) (UniProt P11473); assay: qHTS assay to identify small molecule agonists of the vitamin D receptor (VDR) signaling pathway (AID 743222; calls by dose curve)
In short: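 VDR-bla cells, 2,000/well; 4 h preincubation 37C; cpd (DMSO) 16 h; LiveBLAzer B/G substrate 2 h RT; fluorescence intensity read.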

[13] = molecular target: Vitamin D3 receptor (Homo sapiens) (UniProt P11473); assay: qHTS assay to identify small molecule antagonists of the vitamin D receptor (VDR) signaling pathway (AID 743223; active = well fitted inhibition curve with a large enough effect in the signal ratio in the repeat runs, not every such curve was filed as active; the % refers to the signal ratio)
In short: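 Antagonist mode uses 1alpha,25-dihydroxyvitamin D3 at 3 nM final as stimulus. VDR-bla cells receive compounds in DMSO, incubate 16 h at 37C, then a beta-lactamase FRET substrate for 2 h at room temperature before fluorescence measurement.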

[14] = qHTS assay to identify small molecule agonists of the vitamin D receptor (VDR) signaling pathway - cell viability counter screen (AID 743224); also: series mostly up to about 63 µM; nearly all actives have a fitted effect of over 50% in size
In short: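 Luminescence from CellTiter-Glo, read after 30 min at room temperature, reports viability of VDR-bla cells treated with compounds for 16 h at 37C in the wells used for the beta-lactamase FRET read.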

[15] = molecular target: Peroxisome proliferator-activated receptor gamma (Homo sapiens) (UniProt P37231); assay: qHTS assay to identify small molecule antagonists of the peroxisome proliferator-activated receptor gamma (PPARg) signaling pathway (AID 743191; calls by dose curve; also: nearly all actives have a fitted effect of over 30% in size; also: potency is read from the fitted curve at half-maximal effect)
In short: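 Beta-lactamase reporter under UAS control in HEK293H PPARg-bla cells; compound treatment 17 h at 37C. Read-out: fluorescence intensity after 1 h room-temperature incubation with LiveBLAzer B/G FRET substrate.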

[16] = qHTS assay for small molecule agonists of the antioxidant response element (ARE) signaling pathway (AID 743202; active = well fitted activation curve with a large enough effect in the signal ratio in the repeat runs, not every such curve was filed as active; the % refers to the signal ratio)
In short: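 An ARE-responsive beta-lactamase gene stably integrated in HepG2 cells serves as reporter. After 5 h plating and 16 h compound incubation at 37 C, fluorescence of the B/G FRET substrate was measured.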

[17] = qHTS assay for small molecule activators of the heat shock response signaling pathway - cell viability counter screen (AID 743209); also: nearly all actives have a fitted effect of over 50% in size
In short: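 Luminescence from CellTiter-Glo, added after the beta-lactamase FRET read, gave the viability signal. Cells were HSE-bla HeLa treated with DMSO-dissolved compounds for 5 h at 37 C following overnight plating.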

[18] = molecular target: Bile acid receptor (Homo sapiens) (UniProt Q96RI1); assay: qHTS assay to identify small molecule antagonists of the farnesoid-X-receptor (FXR) signaling pathway (AID 743217; active = well fitted inhibition curve with a large enough effect in the signal ratio in the repeat runs, not every such curve was filed as active; the % refers to the signal ratio)
In short: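 HEK 293T FXR-UAS-bla, 5000 cells/well; compound + CDCA 50 uM final; 16 h, 37 °C; B/G FRET substrate 2 h RT; fluorescence.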

[19] = molecular target: Bile acid receptor (Homo sapiens) (UniProt Q96RI1); assay: qHTS assay to identify small molecule agonists of the farnesoid-X-receptor (FXR) signaling pathway (AID 743220; active = well fitted activation curve with a large enough effect in the signal ratio in the repeat runs, not every such curve was filed as active; the % refers to the signal ratio)
In short: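 Beta-lactamase reporter under UAS control in GeneBLAzer FXR HEK 293T cells (5000/well) measured with LiveBLAzer FRET substrate after 2 h at room temperature. Compound exposure lasted 16 h at 37C.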

Measured: Potency

Chain of Vitamin D3 receptor (Homo sapiens) (P11473 whole entry, looked up): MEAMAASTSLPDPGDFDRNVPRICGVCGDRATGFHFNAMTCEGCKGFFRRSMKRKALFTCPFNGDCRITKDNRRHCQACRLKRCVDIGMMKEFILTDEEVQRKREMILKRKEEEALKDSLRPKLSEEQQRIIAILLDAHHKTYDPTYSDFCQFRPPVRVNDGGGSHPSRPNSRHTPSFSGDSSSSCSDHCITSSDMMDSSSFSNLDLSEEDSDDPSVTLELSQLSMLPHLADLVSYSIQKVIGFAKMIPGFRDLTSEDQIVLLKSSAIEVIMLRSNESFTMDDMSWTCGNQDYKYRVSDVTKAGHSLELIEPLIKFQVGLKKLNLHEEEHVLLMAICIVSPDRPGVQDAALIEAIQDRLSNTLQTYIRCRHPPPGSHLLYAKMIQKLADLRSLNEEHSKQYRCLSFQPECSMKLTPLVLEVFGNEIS
Chain of Peroxisome proliferator-activated receptor gamma (Homo sapiens) (P37231 whole entry, looked up): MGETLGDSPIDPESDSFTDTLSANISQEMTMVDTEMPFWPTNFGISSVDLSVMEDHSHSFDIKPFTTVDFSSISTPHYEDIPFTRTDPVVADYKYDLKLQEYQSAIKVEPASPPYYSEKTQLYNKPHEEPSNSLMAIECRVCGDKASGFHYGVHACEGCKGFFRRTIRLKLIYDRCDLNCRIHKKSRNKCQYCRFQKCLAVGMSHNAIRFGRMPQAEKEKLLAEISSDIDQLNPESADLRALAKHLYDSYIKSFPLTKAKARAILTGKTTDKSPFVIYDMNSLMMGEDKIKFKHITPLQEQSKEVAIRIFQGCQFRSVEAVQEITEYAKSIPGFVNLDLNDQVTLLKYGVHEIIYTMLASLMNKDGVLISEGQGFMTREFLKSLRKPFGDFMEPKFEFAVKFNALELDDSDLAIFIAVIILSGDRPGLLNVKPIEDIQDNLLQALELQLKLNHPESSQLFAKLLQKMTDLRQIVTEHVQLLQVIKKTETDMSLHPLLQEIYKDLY
Chain of Peroxisome proliferator-activated receptor delta (Homo sapiens) (Q03181 whole entry, looked up): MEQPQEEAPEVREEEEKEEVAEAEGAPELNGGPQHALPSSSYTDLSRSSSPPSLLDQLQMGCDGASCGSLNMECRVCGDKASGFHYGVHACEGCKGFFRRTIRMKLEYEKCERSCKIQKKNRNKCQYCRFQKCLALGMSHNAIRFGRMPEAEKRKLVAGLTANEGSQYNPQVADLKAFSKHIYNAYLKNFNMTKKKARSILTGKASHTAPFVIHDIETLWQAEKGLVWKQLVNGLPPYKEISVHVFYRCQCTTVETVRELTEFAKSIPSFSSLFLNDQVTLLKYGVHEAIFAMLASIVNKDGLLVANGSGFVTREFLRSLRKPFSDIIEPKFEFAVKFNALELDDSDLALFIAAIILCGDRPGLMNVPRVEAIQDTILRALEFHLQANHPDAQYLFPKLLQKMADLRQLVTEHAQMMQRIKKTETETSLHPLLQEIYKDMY
Chain of Bile acid receptor (Homo sapiens) (Q96RI1 whole entry, looked up): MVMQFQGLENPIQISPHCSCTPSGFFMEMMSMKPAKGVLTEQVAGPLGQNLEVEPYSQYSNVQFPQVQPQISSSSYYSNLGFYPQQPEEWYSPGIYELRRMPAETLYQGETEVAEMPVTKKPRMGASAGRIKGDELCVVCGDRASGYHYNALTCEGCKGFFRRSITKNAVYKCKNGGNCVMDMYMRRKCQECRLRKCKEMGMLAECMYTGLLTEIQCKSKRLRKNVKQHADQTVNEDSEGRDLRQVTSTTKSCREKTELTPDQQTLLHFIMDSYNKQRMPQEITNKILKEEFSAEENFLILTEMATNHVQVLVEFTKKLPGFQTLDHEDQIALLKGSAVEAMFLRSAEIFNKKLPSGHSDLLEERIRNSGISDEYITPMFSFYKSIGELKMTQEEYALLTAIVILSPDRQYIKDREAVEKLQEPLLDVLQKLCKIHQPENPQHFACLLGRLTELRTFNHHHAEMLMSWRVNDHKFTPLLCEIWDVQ

O=C1OC(=O)c2c(Br)c(Br)c(Br)c(Br)c21
inactive: [1] | [2] | [3] | [4] | [5] | [6] | [7] | [8] | [9] | [10] | [11] | [12] | [13] | [14]

CCOC(=O)Oc1ccc(CCNC(=O)[C@H](CCSC)NC(C)=O)cc1OC(=O)OCC
inactive: [15] | [3] | [16] | [4] | [17] | [5] | [6] | [7] | [8] | [9] | [10] | [11] | [14]

Cc1oc(=O)oc1COC(=O)[C@@H]1N2C(=O)[C@@H](NC(=O)[C@H](N)c3ccccc3)[C@H]2SC1(C)C
inactive: [15] | [3] | [16] | [4] | [17] | [5] | [6] | [7] | [8] | [9] | [18] | [10] | [19] | [11] | [12] | [14]

CCOC(=O)c1ccc(NC(=O)CN2CCCCC2)cc1
inactive: [1] | [3] | [4] | [5] | [6] | [7] | [8] | [9] | [12] | [13] | [14]

Cc1ccccc1S(N)(=O)=O
inactive: [1] | [3] | [4] | [17] | [5] | [6] | [7] | [8] | [9] | [18] | [10] | [19] | [11] | [12] | [13] | [14]

C1=CCC2CC=CC2C1 (centres undefined)
inactive: [2] | [15] | [3] | [4] | [17] | [5] | [6] | [7] | [9] | [18] | [10] | [19] | [11] | [12] | [13] | [14]

CCCCCCCC(=O)Oc1c(Br)cc(C#N)cc1Br
inactive: [1] | [16] | [6] | [19] | [11] | [12] | [13]
active: [15] 34.5 µM
